Screening results as filed in PubChem.
ATXN viability: cell viability loss in ATXN counter-screen; AID 651635; 0.49% of 400,000 active; Potency, µM (highest dose often 56.7 µM), usual class: cytotoxic; S2 cells (HEK-293 line with an ATXN2-luciferase reporter) viability, CellTiter-Fluor protease fluorescence, 24 h; further: nearly all actives have a fitted effect of over 40% in size
Nrf2 activator: Nrf2 pathway activation. AREc32 ARE-luciferase reporter (MCF7-derived line), luminescence, 24 h. Potency, µM (doses to about 46.1 µM), for the others: at the top dose activation, hits mostly activators. 0.31% of 410,000 active. AID 624171; further: % of control where 0% means no effect; nearly all actives have a fitted effect of over 65% in size
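AREc32_Fluc, 1000 cells/well, OPTI-MEM + 5% FBS, o/n 37 deg C 5% CO2; 23 nL cpd by pin tool, 24 hr; Steady-Glo 30 min RT, luminescence.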
A549 tox-1: kills or reduces viability of A549 cells in Nrf2 counter-screen. A549 ARE-Fluc cells, CellTiter-Fluor viability, 18-24 h. Potency, µM (titrated, usually from 46 µM), for the others: at the top dose activity change, negative = cytotoxicity, usual class: inhibitors. 0.16% of 390,000 active. AID 504648; further: on the % scale 0 is the no-effect control and ±100 the full control effect
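A549 ARE-Fluc cells in 5% FBS OPTI-MEM, 5000 cells/well, rested 2 h then exposed to compounds in concentration-response for 18-24 h at 37 °C. Viability by CellTiter-Fluor fluorescence (Ex 405/Em 525) after 30 min; luciferase luminescence (BugLite, 15 min, RT) read afterwards.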
Nrf2 inh: inhibitors of Nrf2 signaling; A549 ARE-Fluc reporter, luciferase luminescence, 18-24 h; Potency, µM (highest dose often 46 µM), for the others: at the highest dose activity change, negative = inhibition, most hits filed as inhibitors; 2.1% of 360,000 active; further: on the % scale 0 is the no-effect control and ±100 the full control effect; nearly all actives have a fitted effect of over 60% in size
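Concentration-response testing used A549 ARE_Fluc cells at 5000 cells/well. Following an 18-24 h compound incubation, viability was read by fluorescence (Ex 405/Em 525) and luciferase output by luminescence.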
ATXN2 expr inh: inhibitors of ATXN2 expression | HEK-293 ATXN2-luciferase reporter, luminescence, 24 h | AID 1745845 | Potency, µM (titrated, usually from 57 µM), without a hit: at the top dose activity change, negative = inhibition, hits mostly inhibitors | 0.72% of 360,000 active; further: on the % scale 0 is the no-effect control and ±100 the full control effect; nearly all actives have a fitted effect of over 55% in size
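ATXN2-luciferase reporter cells (luciferase flanked by upstream and downstream ATXN2 gene portions) were treated 24 h at 37 °C with compounds at up to 57 uM. SteadyGlo luminescence gave expression; GF-AFC fluorescence gave viability.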
FLuc counter 3: counter-screen for Nrf2 inhibitors: firefly luciferase enzyme inhibition; shares compounds with Nrf2 inh; 4% of 1,400 active; purified firefly luciferase, luminescence inhibition; Potency, µM (doses to about 57.5 µM), inactives show at the top dose activity change, negative = inhibition, actives largely listed as inhibitors; further: on the % scale 0 is the no-effect control and ±100 the full control effect; nearly all actives have a fitted effect of over 65% in size
Target sequence (P08659 whole entry, looked up): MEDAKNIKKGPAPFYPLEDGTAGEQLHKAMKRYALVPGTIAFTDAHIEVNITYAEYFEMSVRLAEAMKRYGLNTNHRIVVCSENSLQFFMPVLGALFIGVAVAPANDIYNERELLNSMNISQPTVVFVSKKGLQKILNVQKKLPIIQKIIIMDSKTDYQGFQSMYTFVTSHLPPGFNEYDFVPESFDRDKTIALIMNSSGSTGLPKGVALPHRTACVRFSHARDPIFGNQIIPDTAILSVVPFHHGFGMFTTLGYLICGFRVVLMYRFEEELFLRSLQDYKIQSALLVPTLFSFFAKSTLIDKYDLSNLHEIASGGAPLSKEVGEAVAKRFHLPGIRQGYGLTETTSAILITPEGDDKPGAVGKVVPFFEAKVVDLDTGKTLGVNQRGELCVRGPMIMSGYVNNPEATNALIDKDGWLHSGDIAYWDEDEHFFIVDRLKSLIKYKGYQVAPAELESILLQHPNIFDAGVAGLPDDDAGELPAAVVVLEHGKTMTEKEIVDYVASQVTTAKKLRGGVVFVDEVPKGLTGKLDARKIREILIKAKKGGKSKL
A549 tox-2: counter-screen for Nrf2 inhibitors: cytotoxicity in A549 ARE cells | Potency, µM (titrated, usually from 46.1 µM), for inactives: at the highest dose activity change, negative = cytotoxicity, actives largely listed as inhibitors | shares compounds with Nrf2 inh | 2% of 1,400 active | A549 ARE-Fluc cells, cytotoxicity counterscreen;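 further: cells exposed to compounds for 18 to 24 hours; on the % scale 0 is the no-effect control and ±100 the full control effect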
ARE-Fluc inh: confirmation of Nrf2 inhibitors in A549 ARE reporter cells. 74% of 1,400 active. Potency, µM (top dose mostly 46.1 µM), for inactives: at the highest dose activity change, negative = inhibition, usual class: inhibitors. shares compounds with Nrf2 inh. A549 ARE-firefly luciferase reporter, luminescence; further: on the % scale 0 is the no-effect control and ±100 the full control effect; nearly all actives have a fitted effect of over 65% in size
Numbers without * were called inactive; i = inactive; ? = inconclusive; . = no result shown. Shown are actives, neighbours in structure and some others; about 2.9% of the full set was active somewhere. The call rests on the fitted dose curve; in most records, active means well fitted curve in the direction sought with a large enough effect; inconclusive means small, poorly fitted or top-dose-only effect, or another doubt; inactive means no such curve, though single readings can be large; an effect the other way counts as inactive or inconclusive. Potency means the concentration at half of the fitted maximal effect.

SMILES	ATXN viability	Nrf2 activator	A549 tox-1	Nrf2 inh	ATXN2 expr inh	FLuc counter 3	A549 tox-2	ARE-Fluc inh
OC(c1ccccc1)c1ccncc1 (stereo unspecified)	i	0%	-4%	4%	5%	.	.	.
C[C@H]1CCC/C=C/[C@@H]2C[C@H](O)C[C@H]2[C@H](O)[C@H](S(=O)c2ccc(O)cc2)CC(=O)O1 (stereo partly specified)	?	0%	?	0.26µM*	?	1%	?	0.52µM*
O=C(N/N=C(\Cc1ncc[nH]1)c1ccccc1)c1cccnc1	i	2%	-16%	2.3µM*	?	-2%	-11%	8.2µM*
O=S1(=O)N=C(Sc2ccc3c(c2)OCCO3)c2ccccc21	.	.	0%	-30%	.	.	.	.
O=C(Nc1ccc(C(=O)NC2CCCCC2)cc1)c1cccnc1	i	-1%	3%	?	10%	-3%	-3%	?
CC(C)(C)c1ccc2c(c1)C(=O)c1ccccc1C2=O	i	5%	-2%	?	76%	.	.	.
O=C(NCCCc1nc2ccccc2n1Cc1ccccc1Cl)C1CCCCC1	i	0%	-16%	?	-15%	.	.	.
CC(=O)NC(c1cc(Cl)c2ccccc2c1O)C(C)C (stereo unspecified)	i	5%	0%	1%	-27%	.	.	.
O=C(NCc1ccccc1F)c1cccc(NC(=O)N2CCSc3ncccc32)c1	.	5%	1%	-5%	.	.	.	.
C=CCNC(=S)Nc1ccc(C)c(S(=O)(=O)N2CCCCC2)c1	.	0%	1%	-7%	-2%	.	.	.
O=C(CCCc1nc(-c2ccccc2Cl)no1)NC1CCCC1	?	0%	-5%	1.2µM*	.	?	0%	4.6µM*
C/C(=C\CNc1ncnc2nc[nH]c12)CO	i	0%	1%	-3%	-14%	.	.	.
Cc1cc(C)c(C(=O)Nc2ccc3c(c2)OCCO3)c(C)c1	i	3%	.	.	.	.	.	.
Cc1nn(Cc2ccc(Cl)cc2)c(C)c1NC(=O)c1cc(-c2ccc3c(c2)OCO3)on1	?	6%	?	4.1µM*	?	-2%	-10%	9.2µM*
OC1(c2ccc3c(c2)CN(Cc2ccccn2)CCO3)CCN(c2ccccc2F)CC1	i	.	.	.	.	.	.	.
CN(Cc1cnc2nc(N)nc(N)c2n1)c1ccc(C(=O)NC(CCC(=O)O)C(=O)O)c2ccccc12 (stereo unspecified)	i	0%	-23%	0.041µM*	?	-20%	-18%	0.033µM*
O=C(N/N=C/c1sc(N2CCOCC2)nc1-c1ccccc1)c1cccc(S(=O)(=O)N2CCCC2)c1	.	3%	?	2.6µM*	?	2%	-17%	23µM*
O=C/C(=C\Nc1ccccn1)c1nc2cc(Cl)ccc2o1	i	23%	3%	26%	17%	.	.	.
Cn1c(=O)c2c(nc(SCC(=O)Nc3ccc(OC(F)(F)F)cc3)n2Cc2cccc(C(F)(F)F)c2)n(C)c1=O	.	0%	?	7.3µM*	.	2%	?	15µM*
CC12CC(c3ccccc3O1)N(C(=O)c1ccco1)C(=S)N2c1ccccc1 (stereo unspecified)	i	0%	?	8.2µM*	-16%	2%	-14%	-16%
COc1cc(Cl)c(CN2CCOc3ccc(CN4CCCCC4CO)cc3C2)cc1OC (stereo unspecified)	i	.	.	.	.	.	.	.
COC(=O)C1=C(C)NC(C)=C(C(=O)OCCc2ccc(N3CCN(C(c4ccccc4)c4ccccc4)CC3)cc2)C1c1cccc([N+](=O)[O-])c1 (stereo unspecified)	i	.	.	.	4%	.	.	.
COc1ccc(-c2noc(CCCCC(=O)N3CCN(c4cc(C)ccc4C)CC3)n2)cc1	i	-1%	-22%	3.7µM*	0%	-21%	-9%	7.3µM*
CC(C)Cn1c(N)c(C(=O)CSc2ccc3c(c2)OCCO3)c(=O)n(C)c1=O	i	0%	-29%	0.65µM*	?	-1%	-5%	1.8µM*
CCOC(=O)c1ccc(Nc2nc3nonc3nc2Nc2cccc(C)c2C)cc1	.	0%	?	2.3µM*	.	15µM*	?	5.8µM*
SMILES	ATXN viability	Nrf2 activator	A549 tox-1	Nrf2 inh	ATXN2 expr inh	FLuc counter 3	A549 tox-2	ARE-Fluc inh
Cc1ccccc1-c1noc(-c2nnn(-c3ccccc3C)c2N)n1	.	6%	17%	?	.	.	.	.
Cc1ccc(C(=O)Oc2ccccc2N2C(=O)C3CCCCC3C2=O)cc1 (stereo unspecified)	i	-2%	8%	1.3µM*	11%	-2%	0%	3.3µM*
COc1ccc(C(CCN2CCCC(C)C2)c2c(OC)cc(OC)c3c(-c4ccccc4)cc(=O)oc23)cc1 (stereo unspecified)	.	-3%	-20%	-1%	?	.	.	.
COc1ccc(C(=O)NCCN2Cc3ccccc3OC(c3ccsc3)C2)c(OC)n1 (stereo unspecified)	i	.	.	.	.	.	.	.
Cc1ccc2[nH]c(=O)c(CN(Cc3ccco3)S(=O)(=O)c3c(C)ccc4nsnc34)cc2c1	?	8%	4%	?	?	.	.	.
Cc1ccc(-c2cccc(C(=O)NCc3ccccc3)n2)c2ccccc12	i	0%	-4%	-5%	-24%	.	.	.
CCCN(CCC)C1=CC(=[N+]2CCCC2)CC(C)(C)C1	?	2%	-17%	2.1µM*	?	0%	-10%	4.6µM*
COc1ccc(S(=O)(=O)N2CCC(C(=O)Nc3ccc(Oc4ccccc4)cc3)CC2)cc1	.	0%	0%	?	.	-1%	-14%	?
Cc1ccc(Cl)cc1N1CCN(C(=O)c2cc3c(=O)n(C)c4ccccc4c3n2C)CC1	?	0%	-18%	4.1µM*	59%	4%	-22%	6.5µM*
O=S(=O)(c1ccc2c(c1)OCCO2)N1CCN(c2ncnc3sccc23)CC1	?	9%	-29%	2.3µM*	?	0%	2%	.
Nc1c(S(=O)(=O)c2ccccc2)c2nc3ccccc3nc2n1/N=C/c1ccco1	?	0%	-19%	5.8µM*	0%	?	-25%	2.1µM*
COc1ccccc1-c1noc(CCC(=O)N2CCN(c3cc(C)ccc3C)CC2)n1	i	4%	?	4.6µM*	-37%	3%	0%	-25%
CC(=O)c1sc(NC(=O)C2(F)C(F)(F)C(F)(F)C(F)(F)C(F)(F)C2(F)F)nc1C	?	7%	?	5.8µM*	6.3µM*	?	?	6.5µM*
Cc1nn(Cc2ccc(Cl)cc2)c(C)c1NC(=O)CSc1nc2c(c(C(F)(F)F)n1)CCc1ccccc1-2	?	0%	?	9.2µM*	?	-8%	?	?
